From ChEMBL document CHEMBL3988442, “University of Dundee, Small-Polar-MMV Screening Library” (2021)
For some of these results: Entries with a potency or affinity are not part of this list.

Experiments:
Design in all cases: scale not given: direction of the effect not stated beside the values
[1] = molecular target: Protein translocase subunit SecA (Escherichia coli (strain K12)) (UniProt P10408); assay: Assay to Identify E. coli SecA ATPase Inhibitors; format: functional; details: 30 µM
[2] = molecular target: T1, Ubiquitin-activating enzyme e1, putative (Leishmania donovani (strain BPK282A1)) (UniProt E9BSI1); assay: Leishmania donovani Ubiquitin Activating Enzyme (LdE1); format: functional; details: 30 µM
T1 sequence (whole entry): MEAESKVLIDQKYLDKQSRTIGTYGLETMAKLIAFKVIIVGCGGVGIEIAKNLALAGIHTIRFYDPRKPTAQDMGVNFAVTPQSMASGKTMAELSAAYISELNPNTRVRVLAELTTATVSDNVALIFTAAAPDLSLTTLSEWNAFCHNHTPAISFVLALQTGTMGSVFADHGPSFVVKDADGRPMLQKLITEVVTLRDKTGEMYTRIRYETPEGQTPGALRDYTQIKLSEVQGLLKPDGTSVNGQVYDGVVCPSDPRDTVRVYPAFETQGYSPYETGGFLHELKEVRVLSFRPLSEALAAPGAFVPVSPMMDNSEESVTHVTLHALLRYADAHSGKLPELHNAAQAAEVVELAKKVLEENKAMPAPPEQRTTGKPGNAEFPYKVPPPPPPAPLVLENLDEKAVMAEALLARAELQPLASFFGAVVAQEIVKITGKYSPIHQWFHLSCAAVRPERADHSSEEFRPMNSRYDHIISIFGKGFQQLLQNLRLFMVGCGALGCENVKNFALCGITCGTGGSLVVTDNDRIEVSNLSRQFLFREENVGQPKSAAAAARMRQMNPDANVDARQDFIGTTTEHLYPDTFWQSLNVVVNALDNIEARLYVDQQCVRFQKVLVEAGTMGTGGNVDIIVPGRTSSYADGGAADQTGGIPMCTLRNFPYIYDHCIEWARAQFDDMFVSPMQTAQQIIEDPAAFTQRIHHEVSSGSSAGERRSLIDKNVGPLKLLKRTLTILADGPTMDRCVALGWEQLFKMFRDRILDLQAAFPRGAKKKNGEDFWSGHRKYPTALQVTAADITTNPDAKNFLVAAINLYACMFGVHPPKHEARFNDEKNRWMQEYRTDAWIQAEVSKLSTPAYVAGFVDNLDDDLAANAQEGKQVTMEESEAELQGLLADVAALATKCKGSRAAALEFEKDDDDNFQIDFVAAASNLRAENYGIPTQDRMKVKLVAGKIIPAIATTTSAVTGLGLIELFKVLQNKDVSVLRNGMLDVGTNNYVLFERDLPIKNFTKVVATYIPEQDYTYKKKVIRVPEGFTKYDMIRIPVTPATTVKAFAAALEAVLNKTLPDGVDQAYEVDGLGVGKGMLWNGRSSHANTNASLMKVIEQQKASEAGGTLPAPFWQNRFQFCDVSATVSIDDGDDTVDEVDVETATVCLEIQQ

[3] = molecular target: AMP-activated protein kinase, AMPK (Homo sapiens) (UniProt P54646+O43741+P54619+Q9UGJ0+Q9Y478+Q13131+Q9UGI9); assay: AMP-dependent Kinase enzyme assay. An in vitro enzyme assay that detects ADP turnover that is directly proportional to AMPK activity. This uses naive AMPK that is activated during the assay with MK-8722; format: functional; details: 30 µM
[4] = molecular target: Sialic acid-binding Ig-like lectin 9 (Homo sapiens) (UniProt Q9Y336); assay: Hs-Siglec9 ALPHAscreen SOP 20170721; details: 10 µM
Sequence of Sialic acid-binding Ig-like lectin 9 (Homo sapiens) (Q9Y336 whole entry): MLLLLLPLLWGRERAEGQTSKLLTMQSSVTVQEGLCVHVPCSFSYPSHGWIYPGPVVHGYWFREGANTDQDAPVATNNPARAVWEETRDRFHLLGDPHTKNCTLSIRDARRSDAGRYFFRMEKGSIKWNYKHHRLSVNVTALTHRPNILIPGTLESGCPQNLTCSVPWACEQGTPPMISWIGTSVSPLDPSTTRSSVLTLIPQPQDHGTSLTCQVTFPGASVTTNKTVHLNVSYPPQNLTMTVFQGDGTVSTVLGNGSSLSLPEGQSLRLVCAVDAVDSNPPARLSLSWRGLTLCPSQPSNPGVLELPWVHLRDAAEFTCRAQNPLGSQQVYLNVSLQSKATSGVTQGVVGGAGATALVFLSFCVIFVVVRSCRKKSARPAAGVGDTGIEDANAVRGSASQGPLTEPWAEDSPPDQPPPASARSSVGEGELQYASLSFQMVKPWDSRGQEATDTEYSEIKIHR

[5] = tested on: Trypanosoma cruzi; assay: Trypanosoma cruzi phosphomannomutase and mannose-1-phosphate guanylyltransferase assay; format: functional; details: 10 µM
[6] = molecular target: T2, Arginase-2, mitochondrial (Homo sapiens) (UniProt P78540); assay: in vitro enzyme assay to detect the production of urea directly proportional to the activity of Arginase II; format: functional; details: 33.3 µM; further: in the data most compounds retested in dose-response had high values
T2 sequence (whole entry): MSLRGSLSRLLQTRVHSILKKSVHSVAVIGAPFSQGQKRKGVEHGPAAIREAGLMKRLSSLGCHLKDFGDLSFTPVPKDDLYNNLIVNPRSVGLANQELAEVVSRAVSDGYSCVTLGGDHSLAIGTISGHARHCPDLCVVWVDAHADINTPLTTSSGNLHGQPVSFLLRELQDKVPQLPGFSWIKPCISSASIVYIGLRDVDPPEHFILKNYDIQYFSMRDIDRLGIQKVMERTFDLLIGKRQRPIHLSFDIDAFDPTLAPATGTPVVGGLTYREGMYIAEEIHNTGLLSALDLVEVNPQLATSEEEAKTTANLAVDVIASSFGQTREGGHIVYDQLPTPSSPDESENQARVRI

[7] = molecular target: T3, Proteasome subunit beta (Trypanosoma cruzi) (UniProt O96673); assay: Trypanosoma cruzi proteasome chymotrypsin-like activity (TcProtChymo) assay.; further: in the data most compounds retested in dose-response had high values; format: functional; details: 9.37 µM
T3 sequence (whole entry): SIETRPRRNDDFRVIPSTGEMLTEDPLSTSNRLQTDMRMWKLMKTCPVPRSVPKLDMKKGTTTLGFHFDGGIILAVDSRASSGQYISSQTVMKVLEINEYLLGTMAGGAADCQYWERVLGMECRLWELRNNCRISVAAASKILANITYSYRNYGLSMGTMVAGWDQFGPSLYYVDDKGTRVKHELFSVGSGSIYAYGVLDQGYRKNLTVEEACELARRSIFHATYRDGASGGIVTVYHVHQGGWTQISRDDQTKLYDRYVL

[8] = species: Homo sapiens; assay: To identify inhibition of the IFN signalling (Jak-Stat) pathway via expression of an eGFP reporter gene under the control of an IFN-stimulated response element (ISRE) containing MxA promoter.; format: functional; details: 30 µM
[9] = molecular target: T4, Tyrosyl-tRNA synthetase, putative (Trypanosoma cruzi (strain CL Brener)) (UniProt Q4DSP6); assay: Trypanosoma cruzi tyrosyl tRNA synthetase (TcYRS) _High Tyrosine SOP; format: functional; details: 30 µM; further: in the data most compounds retested in dose-response had high values
T4 sequence (whole entry): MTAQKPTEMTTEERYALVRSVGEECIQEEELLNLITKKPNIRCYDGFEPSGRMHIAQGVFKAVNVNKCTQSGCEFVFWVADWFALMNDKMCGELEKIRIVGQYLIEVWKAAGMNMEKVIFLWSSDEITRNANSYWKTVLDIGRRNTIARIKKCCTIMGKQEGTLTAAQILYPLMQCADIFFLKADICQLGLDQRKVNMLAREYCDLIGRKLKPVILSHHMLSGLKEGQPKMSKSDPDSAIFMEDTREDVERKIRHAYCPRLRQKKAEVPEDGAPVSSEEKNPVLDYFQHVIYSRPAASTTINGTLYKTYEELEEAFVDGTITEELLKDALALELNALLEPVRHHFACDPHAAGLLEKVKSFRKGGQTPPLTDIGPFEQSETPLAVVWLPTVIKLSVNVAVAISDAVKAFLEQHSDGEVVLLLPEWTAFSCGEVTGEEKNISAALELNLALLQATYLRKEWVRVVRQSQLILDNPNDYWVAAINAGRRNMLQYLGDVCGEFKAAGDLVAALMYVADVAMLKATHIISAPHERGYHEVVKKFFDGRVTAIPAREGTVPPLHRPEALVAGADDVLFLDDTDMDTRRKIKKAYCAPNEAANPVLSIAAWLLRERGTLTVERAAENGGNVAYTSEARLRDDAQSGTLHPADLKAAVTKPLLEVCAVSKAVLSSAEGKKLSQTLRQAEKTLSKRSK

[10] = molecular target: T4, Tyrosyl-tRNA synthetase, putative (Trypanosoma cruzi (strain CL Brener)); assay: Trypanosoma cruzi tyrosyl tRNA synthetase (TcYRS) SOP; format: functional; details: 30 µM
[11] = molecular target: Chromo domain-containing protein 1 (Saccharomyces cerevisiae (strain ATCC 204508 / S288c) (Baker's yeast)) (UniProt P32657); assay: ScCHD-1 Enzyme Inhibition Assay; format: functional; details: 30 µM; further: in the data most compounds retested in dose-response had high values
Sequence of Chromo domain-containing protein 1 (Saccharomyces cerevisiae (strain ATCC 204508 / S288c) (Baker's yeast)) (P32657 whole entry, the tested form may be a part): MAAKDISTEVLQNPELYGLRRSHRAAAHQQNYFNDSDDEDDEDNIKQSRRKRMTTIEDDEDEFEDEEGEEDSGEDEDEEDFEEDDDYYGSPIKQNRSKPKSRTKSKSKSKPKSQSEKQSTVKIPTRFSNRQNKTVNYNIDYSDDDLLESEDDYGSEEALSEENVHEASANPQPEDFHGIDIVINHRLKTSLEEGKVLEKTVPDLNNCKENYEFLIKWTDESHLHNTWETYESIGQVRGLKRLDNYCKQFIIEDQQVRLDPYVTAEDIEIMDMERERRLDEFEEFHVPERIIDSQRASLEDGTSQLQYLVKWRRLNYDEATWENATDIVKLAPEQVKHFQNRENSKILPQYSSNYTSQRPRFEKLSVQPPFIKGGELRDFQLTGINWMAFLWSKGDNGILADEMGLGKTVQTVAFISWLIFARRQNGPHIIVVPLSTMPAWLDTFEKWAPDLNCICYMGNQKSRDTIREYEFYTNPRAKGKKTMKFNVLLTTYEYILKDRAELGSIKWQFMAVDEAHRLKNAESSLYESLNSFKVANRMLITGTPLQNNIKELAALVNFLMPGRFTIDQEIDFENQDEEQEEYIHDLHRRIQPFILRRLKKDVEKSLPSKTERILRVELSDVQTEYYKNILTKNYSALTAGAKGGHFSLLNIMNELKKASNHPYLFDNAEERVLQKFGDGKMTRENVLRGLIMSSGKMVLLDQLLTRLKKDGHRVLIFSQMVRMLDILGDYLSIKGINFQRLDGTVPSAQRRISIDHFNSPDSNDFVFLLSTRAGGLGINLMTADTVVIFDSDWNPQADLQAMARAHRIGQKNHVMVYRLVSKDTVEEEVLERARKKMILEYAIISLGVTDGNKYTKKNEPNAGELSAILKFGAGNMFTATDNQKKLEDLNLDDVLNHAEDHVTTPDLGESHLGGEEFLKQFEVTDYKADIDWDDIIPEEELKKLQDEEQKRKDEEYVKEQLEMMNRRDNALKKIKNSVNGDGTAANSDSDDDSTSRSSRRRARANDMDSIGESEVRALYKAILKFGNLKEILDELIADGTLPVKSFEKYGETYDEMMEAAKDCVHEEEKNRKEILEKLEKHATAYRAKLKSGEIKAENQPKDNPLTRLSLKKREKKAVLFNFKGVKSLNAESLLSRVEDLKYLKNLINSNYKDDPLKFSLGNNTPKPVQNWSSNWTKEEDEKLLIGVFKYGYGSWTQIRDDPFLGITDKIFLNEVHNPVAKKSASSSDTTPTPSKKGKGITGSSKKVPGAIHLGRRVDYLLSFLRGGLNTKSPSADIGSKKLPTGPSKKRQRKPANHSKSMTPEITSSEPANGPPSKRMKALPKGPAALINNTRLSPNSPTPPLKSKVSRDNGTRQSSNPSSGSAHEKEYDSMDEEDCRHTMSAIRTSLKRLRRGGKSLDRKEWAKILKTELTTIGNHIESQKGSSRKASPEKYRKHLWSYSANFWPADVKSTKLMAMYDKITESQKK

Sequence of Protein translocase subunit SecA (Escherichia coli (strain K12)) (P10408 whole entry): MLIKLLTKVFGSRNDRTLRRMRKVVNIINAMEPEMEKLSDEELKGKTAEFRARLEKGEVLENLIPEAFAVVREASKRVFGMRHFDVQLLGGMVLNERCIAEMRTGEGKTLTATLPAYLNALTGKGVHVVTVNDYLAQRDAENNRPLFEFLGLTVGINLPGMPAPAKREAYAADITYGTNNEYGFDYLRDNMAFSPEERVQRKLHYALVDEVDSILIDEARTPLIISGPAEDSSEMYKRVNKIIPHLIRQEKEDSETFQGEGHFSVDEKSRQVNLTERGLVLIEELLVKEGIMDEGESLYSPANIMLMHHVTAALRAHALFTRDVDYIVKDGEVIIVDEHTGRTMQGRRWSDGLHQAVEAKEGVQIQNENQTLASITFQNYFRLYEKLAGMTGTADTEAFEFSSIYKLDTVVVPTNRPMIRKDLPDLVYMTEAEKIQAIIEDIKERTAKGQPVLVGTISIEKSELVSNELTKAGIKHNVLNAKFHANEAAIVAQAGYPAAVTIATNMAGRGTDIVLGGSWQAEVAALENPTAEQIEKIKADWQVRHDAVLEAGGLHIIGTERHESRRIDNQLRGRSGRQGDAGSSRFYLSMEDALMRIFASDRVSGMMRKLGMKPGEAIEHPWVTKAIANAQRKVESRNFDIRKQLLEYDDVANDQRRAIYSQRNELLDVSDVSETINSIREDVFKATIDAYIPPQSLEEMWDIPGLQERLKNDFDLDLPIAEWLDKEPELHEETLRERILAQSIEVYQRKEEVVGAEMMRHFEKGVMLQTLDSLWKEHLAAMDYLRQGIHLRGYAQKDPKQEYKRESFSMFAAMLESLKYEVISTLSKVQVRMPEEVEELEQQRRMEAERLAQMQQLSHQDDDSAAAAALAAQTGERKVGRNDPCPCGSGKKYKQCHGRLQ

| SMILES | Percent Effect [1] [%] | Percent Effect [2] [%] | Percent Effect [3] [%] | Percent Effect [4] [%] | Percent Effect [5] [%] | Percent Effect [6] [%] | Percent Effect [7] [%] | Percent Effect [8] [%] | Percent Effect [9] [%] | Percent Effect [10] [%] | Percent Effect [11] [%] |
| --- | --- | --- | --- | --- | --- | --- | --- | --- | --- | --- | --- |
| O=C(c1cc[nH]n1)N1CCCC1C1CCN(Cc2ccccc2)CC1 (configuration not stated) | -0.52 | -7.89 | 10.9 | 1.13 | -7.11 | 1.18 | 16.6 | -0.106 | 4.25 | 7.79 | -1.17 |
| CN1Cc2c(C(=O)Nc3cccnc3)ncn2-c2ccccc2S1(=O)=O | -1.38 | -5.48 | -2.46 | 4.18 | 0 | -4.39 | 7.79 | -3.68 | 0 | 6.17 | 0.964 |
| CCOc1cc(C)nc(N2CCN(C(=O)c3ccc[nH]3)CC2)n1 | -3.03 | 2.7 | 1.91 | 13.3 | -6.59 | 2.77 | 3.23 | 22.2 | -0.99 | 3.66 | 1.45 |
| COc1cccc(CN2C[C@@H]3COC[C@]3(COCc3ccncc3)C2)c1 | -5.26 | 8.11 | 5.1 | -1.02 | 6.94 | -4.14 | 14.6 | 5.58 | 2.16 | 10.3 | -0.65 |
| CN1CCN(Cc2ccccc2CNC(=O)c2ccc(Br)cc2)CC1 | -4.93 | 8.11 | -2.99 | 8.77 | 0.0978 | 1.24 | 5.92 | -4.85 | 3.23 | 16.1 | -1.46 |
| CCOCCN1CCN(Cc2nc(C3CC3)no2)CC1CC (configuration not stated) | -6.05 | 5.48 | 6.32 | 25.2 | 10.4 | 0.909 | 9.41 | 2.26 | 3.23 | 7.5 | -5.89 |
| Cc1ccoc1C(=O)N1C[C@@H]2[C@@H](C1)OCC(=O)N2Cc1cccnc1 | -4.32 | -15.6 | -0.37 | 0.332 | -2.86 | 3.23 | 2.96 | 19.8 | -27.5 | -47.4 | 5.56 |
| O=C(CC1CCCC1)N1CCCC(c2n[nH]c3nccnc23)C1 (configuration not stated) | -2.49 | 6.76 | 20.4 | 3.58 | -2.17 | 7.66 | 11.2 | 13.3 | 3.23 | 16.9 | -9.36 |
| COc1ccc(C(=O)N2CCCC(CNS(C)(=O)=O)C2)cc1F (configuration not stated) | -4.66 | 8.11 | -5.72 | 6.16 | -3.3 | 2.4 | 0.18 | 6.39 | 5.42 | 16.1 | -6.29 |
| CS(=O)(=O)NC[C@]12COC[C@H]1CN(C(=O)Cc1ccccc1F)C2 | 0.295 | -101 | 5.66 | -7.42 | -7.2 | -4.52 | 6.44 | -5.85 | -125 | -232 | -6.07 |
| COc1ccc(CCNC(=O)NC2CCCC2)cc1OC | 0.159 | 8.11 | -0.309 | 3.69 | -1.16 | 3.33 | 13.3 | 6.13 | 5.82 | 9.76 | -3.01 |
| c1ccc(-c2nc(CNC3CCc4ncnn4C3)co2)cc1 (configuration not stated) | -6.67 | 20.8 | -3.92 | 12.6 | 7.68 | -3.92 | 3.21 | 9.63 | 8.74 | 19.5 | -7.68 |
| CC(=O)N1CC(=O)N(c2ccccc2)CC12CCN(Cc1cccs1)C2 (configuration not stated) | -0.462 | 16 | -5.96 | 8.98 | 2.51 | -36.4 | 7.69 | -11.1 | 5.21 | 27.5 | -7.74 |
| O=C(CCn1ccc2cc(Br)ccc21)NCc1ccc(C(=O)O)cc1 | -5.12 | 2.63 | 11.6 | 0.438 | -3.02 | -3.55 | 16.2 | 10.9 | -6.38 | -10.4 | -1.59 |
| Cc1ccccc1C(=O)CN1C(=O)c2ccccc2CS1(=O)=O | -2.33 | -10.8 | 2.31 | -3.21 | -5.41 | -2.86 | 12.8 | 18.7 | -25.9 | -31.7 | 14.8 |
| O=c1[nH]c2nc(N3CCSCC3)ncc2c(=O)n1-c1cccc(F)c1 | -3.04 | 7.89 | 7.15 | -1.69 | -1.46 | 5.92 | 15.4 | 9.74 | 3.19 | 10.4 | -0.88 |
| Cc1cncc(C(=O)N2CCCC(C(=O)CCc3ccccc3)C2)c1 (configuration not stated) | 3.06 | 2.74 | 1.42 | 1.76 | -5.88 | 4.54 | 19.2 | 14.7 | 4.3 | 15 | -12.2 |
